Source: PubChem BioAssay AID624296 (National Center for Advancing Translational Sciences (NCATS), 2012)
About 9,900 (2.8%) of roughly 350,000 compounds were called active. Another 15% or so got no clear call; they are omitted. This excerpt belongs to a sample that is enriched for actives. Unmarked numbers belong to inactive results. The call rests on the fitted dose curve; in most records, active means well fitted activation curve with a large enough effect; inconclusive means small, poorly fitted or top-dose-only effect; inactive means no such curve, though single readings can be large or run the other way.

assay: A quantitative high throughput screen for small molecules that induce DNA re-replication in MCF 10a normal breast cells.; further: nearly all actives have a fitted effect of over 50% in size; on activity, positive = re-replication: % of control where 0% means no effect; details: MCF 10A DNA re-replication, Hoechst nuclear intensity, 48 h; series mostly up to 46.1 µM; activity, positive = re-replication: at the top concentration
Potency means the concentration at half of the fitted maximal effect.

Point of comparison: CCN(CC(=O)NCc1ccc(F)cc1)S(=O)(=O)c1ccc(Cl)s1, “activity, positive = re-replication” value -1.33%. Against it:
- Cc1ccc(S(=O)(=O)Cc2cc(-c3ccc(Cl)cc3)no2)cc1 — higher, 17.2%
- CC(=O)Nc1ccc(C(=O)NNC(=O)CCCCC(=O)NNC(=O)c2ccc(NC(C)=O)cc2)cc1 — higher, 5.58%
- CC(=O)Nc1ccc(C(=O)/C=C/c2ccc[nH]2)cc1 — higher, 14.4%
- Cc1ccc(C(=O)Nc2ccc3c(c2)OCCO3)cc1S(=O)(=O)N1CCOCC1 — higher, 8.12%
- Cn1c(=O)c2c(nc(SCC(=O)Nc3ccccc3N3CCCCC3)n2C)n(C)c1=O — higher, 2.92%
- Cc1ccccc1NC(=O)CNc1ccccc1N1CCCCC1 — higher, 27%
- COc1ccc(C(=O)NCC2CCCCC2)cc1S(=O)(=O)N1CCCC1 — lower, -4.77%
- Nc1nonc1-n1nnc(C(=O)N/N=C/c2ccccc2O)c1CN1CCCC1 — higher, 12.2%
- Cc1ccc(SCc2c(C(=O)N/N=C/C3CC=CCC3)nnn2-c2nonc2N)cc1 (configuration not stated) — lower, -2.37%
- COc1ccc(C2(c3ccc(OC)cc3)NC(=O)N(CC(=O)Nc3cc(C)on3)C2=O)cc1 — higher, 18.8%
- Cn1c(=O)c2c(ncn2CCc2ccccc2)n(C)c1=O — higher, 0.307%
- Cn1c(=O)c2c(ncn2CC(=O)N2CCN(c3ccccc3)CC2)n(C)c1=O — higher, 0.0795%
- O=C(O)C1C2C=CC(O2)C1C(=O)Nc1ccccn1 (configuration not stated) — lower, -41%
- O=C(CNC(=O)c1n[nH]c2ccccc12)Nc1cc(Cl)ccc1Cl — higher, 4.67%
- COC[C@@H]1NS(=O)(=O)c2ccc(Br)cc2O[C@H]1c1ccccc1 — lower, -6.09%
- O=C(O)/C=C/C(=O)Nc1ccc(F)cc1F — higher, 18.2%
- COc1ccccc1NC(=O)/C=C/C(=O)O — higher, 36.3%
- COC(=O)c1sc(NC(=O)COC(=O)C2CCC2)c(C(=O)OC)c1C — higher, 1.46%
- CC(NCC(=O)Nc1ccccc1C(=O)NC1CC1)c1ccccc1Cl (configuration not stated) — higher, 6.15%
- CC(C)CC(=O)Nc1ccc(Cc2ccncc2)cc1 — higher, 11.8%
- O=C(O)CCCC(=O)Nc1ccccc1-n1ccnc1 — lower, -7.39%
- O=[N+]([O-])c1ccc(COc2ccccc2CN2CCOCC2)cc1 — higher, 18.5%
- COc1ccc(C(=O)Nc2cccc(S(C)(=O)=O)c2)cc1 — higher, 15.3%
- COc1cccc(C(=O)Nc2nc3ccc(S(C)(=O)=O)cc3s2)c1 — higher, 1.21%
- CC(=O)Nc1ccc(S(=O)(=O)NCCC(=O)N2CCN(c3ccccc3Cl)CC2)cc1 — higher, 5.38%
- NC(=O)c1ncn([C@@H]2O[C@H](CN=C3NS(=O)(=O)c4ccccc43)[C@@H](O)[C@H]2O)n1 — lower, -6.43%
- CCc1sc(C(=O)N2CCN(CC(=O)Nc3cccc(F)c3)CC2)cc1C — lower, -1.39%
- CCOc1ccc(N2C(=O)CC(N(O)c3ccccc3)C2=O)cc1 (configuration not stated) — higher, 13.9%
- COC(=O)CN(C(=S)Nc1ccc(Cl)cc1)C1CC(=O)N(c2ccc(OC)cc2)C1=O (configuration not stated) — lower, -2.14%
- COc1ccccc1N1CCN(CC(=O)Nc2ccnn2C2CCCC2)CC1 — higher, 2.55%
- CC(C)Cn1cnc2c(SCc3ccc(Cl)cc3)nc(N)nc21 — higher, 22.9%
- O=C(O)c1ccc(Cn2c(=S)[nH]c3cc(Cl)ccc3c2=O)cc1 — lower, -9.11%
- CCN([C@H](CO)C(C)C)S(=O)(=O)c1ccccc1Br — lower, -19.4%
- COc1ccc(-c2c(C#Cc3ccsc3)c3cc(-c4ccc(CN5CCOCC5)cc4)ccc3n2C)cc1 — higher, 0%
- COc1cc(OC)cc(-c2c(C#Cc3ccsc3)c3cc(-c4ccc(SC)cc4)ccc3n2C)c1 — higher, 18.3%
- COc1cccc2oc(CCc3ccccc3)cc(=O)c12 — higher, 27.3%
- Cc1nn(-c2ncccn2)c2c1C(=O)CC(C)(C)C2Br (configuration not stated) — higher, 3.7%
- O=C(O)CCC(=O)N(Cc1cccs1)Cc1cccs1 — higher, 1.98%
- CCN(CC)C(=O)N(CC)Cc1ccccc1 — higher, 7.14%
- Cc1cc(NC(=O)C(C)SCC(=O)Nc2cccc(S(=O)(=O)N3CCCCCC3)c2)no1 (configuration not stated) — lower, -13.4%

With CCCC(=O)Nc1ccc(C(=O)N/N=C/c2ccc[nH]2)cc1 the Potency was 16.4 µM (active).
For O=C(CNCCC1=CCCCC1)Nc1ccccc1N1CCCCCC1, the Potency was 20.6 µM (active).
With Nc1nonc1-n1nnc(C(=O)N/N=C/c2cc(Br)ccc2O)c1CSC1=NCCS1 the Potency was 10.3 µM (active).
In the case of Cn1c(=O)c2c(ncn2CC(COCc2ccccc2Cl)OCc2ccccc2Cl)n(C)c1=O (configuration not stated), the Potency is reported as 13 µM (active).
In the case of COC(=O)c1sc(-c2ccc(C(C)(C)C)cc2)cc1NC(=O)/C=C/C(=O)O, the Potency is reported as 16.4 µM (active).
With CC(CC(=O)Nc1ccccc1)n1ccnc1 (configuration not stated) the Potency was 0.92 µM (active).
In the case of COc1ccc2sc(-c3ccc(S(C)(=O)=O)cc3)c(-c3ccc(C(N)=O)cc3)c2c1, the Potency is reported as 25.9 µM (active).
For CCOc1ccc(N2C(=O)CC(N(CCc3ccc(OC)c(OC)c3)C(=S)Nc3ccccc3)C2=O)cc1 (configuration not stated), the Potency was 23.1 µM (active).
In the case of CC(C)c1ccc2c(c1)c(SC(C)(C)C)c(CC(C)(C)C(=O)O)n2Cc1ccc(Cl)cc1, the Potency is reported as 2.91 µM (active).
With COc1cc(OC)cc(-c2c(C#Cc3ccsc3)c3cc(-c4ccc(OC)cc4F)ccc3n2C)c1 the Potency was 0.326 µM (active).
With O=C(O)CCC(=O)N(Cc1ccccc1)Cc1ccccc1 the Potency was 0.731 µM (active).
